High-throughput results from PubChem.
A selection: hits, their analogues and other compounds. The true share with any hit is near 19%.
RORg inh: qHTS for inhibitors of ROR gamma transcriptional activity | Nuclear receptor ROR-gamma (Mus musculus), P51450 | Drosophila S2 Gal4-RORgamma UAS-luciferase reporter, 20 h | Potency, µM (highest dose often 53.6 µM), most hits filed as inhibitors | actives 5.4% (n = 310,000) | AID 2551, 2010; note: nearly all actives have a fitted effect of over 60% in size
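Stably transfected Drosophila Schneider cells are the test system, with ROR gamma fused to Gal4 and luciferase under UAS control; luminescence is read after 20 hr of 700 uM copper sulfate induction at ambient temperature.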
TDP1 inh: qHTS Assay for Inhibitors of Tyrosyl-DNA Phosphodiesterase (TDP1). Potency, µM (series often up to 130 µM), usual class: inhibitors. AID 485290, 2010. actives 0.28% (n = 350,000). recombinant TDP1, AlphaScreen DNA substrate cleavage. Tyrosyl-DNA phosphodiesterase 1 (Homo sapiens), Q9NUW8; note: nearly all actives have a fitted effect of over 40% in size
Target sequence (Q9NUW8 whole entry, looked up): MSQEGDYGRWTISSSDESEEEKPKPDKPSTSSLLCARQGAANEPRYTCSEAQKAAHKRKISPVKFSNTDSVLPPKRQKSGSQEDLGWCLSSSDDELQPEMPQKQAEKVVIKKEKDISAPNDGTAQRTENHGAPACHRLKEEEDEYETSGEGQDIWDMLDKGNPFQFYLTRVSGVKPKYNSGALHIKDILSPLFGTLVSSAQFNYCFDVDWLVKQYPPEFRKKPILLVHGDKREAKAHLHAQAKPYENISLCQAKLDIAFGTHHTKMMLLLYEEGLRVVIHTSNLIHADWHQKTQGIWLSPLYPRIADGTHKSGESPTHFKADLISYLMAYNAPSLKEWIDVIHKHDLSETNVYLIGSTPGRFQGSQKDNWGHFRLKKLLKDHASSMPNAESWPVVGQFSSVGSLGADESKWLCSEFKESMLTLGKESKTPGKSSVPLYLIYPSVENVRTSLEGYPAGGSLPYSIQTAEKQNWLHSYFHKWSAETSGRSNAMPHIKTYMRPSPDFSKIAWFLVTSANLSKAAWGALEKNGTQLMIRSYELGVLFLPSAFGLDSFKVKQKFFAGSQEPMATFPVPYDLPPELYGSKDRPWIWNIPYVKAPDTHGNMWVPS
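Recombinant E. coli-expressed Tdp1 (1 nM) preincubated with compound 15 min at RT, then 5'-biotin/3'-phosphotyrosine-FITC DNA substrate (15 nM) added for 5 min. AlphaScreen beads (10 ug/ml) added, 10 min RT; tyrosine-FITC cleavage read as signal loss.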
TDP1 cell CPT: qHTS for Inhibitors of human tyrosyl-DNA phosphodiesterase 1 (TDP1): qHTS in cells in presence of CPT. Potency, µM (top dose mostly 46.2 µM), usual class: inhibitors. chicken DT40 Tdp1-/-;hTDP1 cells + 20 nM CPT, ATP luminescence, 48 h. actives 12% (n = 420,000); note: nearly all actives have a fitted effect of over 55% in size
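Cell growth measured by CellTiter-Glo luminescence after a minimum 48 h, 37 C compound exposure with 20 nM CPT in Tdp1-knockout DT40 cells stably expressing hTDP1, seeded 400/well; qHTS titration format.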
VP16 counter: VP16 counterscreen qHTS for inhibitors of ROR gamma transcriptional activity; Drosophila S2 Gal4-VP16 UAS-luciferase, luminescence, 20 h; Potency, µM (titrated, usually from 53.6 µM), most hits filed as inhibitors; actives 3.5% (n = 310,000);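 note: Gal4-VP16 expression switched on by copper sulfate through the metallothionein promoter; nearly all actives have a fitted effect of over 50% in size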
TDP1 cell noCPT: qHTS for Inhibitors of human tyrosyl-DNA phosphodiesterase 1 (TDP1): qHTS in cells in absence of CPT | Potency, µM (series often up to 46.2 µM), hits mostly inhibitors | DT40 Tdp1-/- hTDP1 cells, no CPT, ATP luminescence, 48 h | actives 15% (n = 420,000); note: nearly all actives have a fitted effect of over 55% in size
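Compound effects on proliferation are scored in DT40 Tdp1-/-;hTDP1 cells in the absence of CPT. ATP levels (CellTiter-Glo luminescence) are recorded after a ≥48 hr, 37 °C incubation.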
A number is an active result; i = inactive; ? = inconclusive; nt = not tested or not shown; [ ] = dose if it differs, or a comment. Calls come from the whole dose curve; as a rule, active = well fitted curve in the direction sought with a large enough effect; inconclusive = small, poorly fitted or top-dose-only effect, or another doubt; inactive = no such curve, though single readings can be large; an effect the other way counts as inactive or inconclusive.

SMILES	RORg inh	TDP1 inh	TDP1 cell CPT	VP16 counter	TDP1 cell noCPT
CC1CC2=C(NC(=S)NC2c2ccc(F)cc2)/C(=C/c2ccc(F)cc2)C1 (configuration not stated)	1.6µM	i	?	7.1µM	?
O=C(CCCc1ccccc1)Nc1cccc(C(=O)O)c1	i	i	i	i	i
N#Cc1cccc(-c2nccc(NCc3cccs3)n2)c1	?	nt	?	i	?
Cc1cc2oc3c(c(=O)c2cc1C)C(c1ccc(F)cc1)N(CCCN1CCOCC1)C3=O (configuration not stated)	?	i	i	i	i
COc1ccc(C(C)=O)cc1CSc1nnc(-c2ccncc2)o1	i	nt	i	i	i
N#CCC(=O)N/N=C/c1cn(Cc2ccccc2C#N)c2ccccc12	i	i	i	i	i
CSc1cccc(NC(=O)C2CCN(S(C)(=O)=O)CC2)c1	i[0.365 µM]	i	i	nt	i
O=C(c1ccco1)N1CCN(c2ncnc3scc(-c4ccc(F)cc4)c23)CC1	i	i	?	i	?
CC(C)c1ccc(NNC(=O)C2CCC2)cc1	i	i	9.2µM	i	16µM
COc1ccc(NC(=O)CN(C)C(=O)c2cc(-c3ccncc3)nc3ccccc23)cc1	i	i	i	i	?
Cc1ccccc1NC(=O)c1cc(C(=O)c2cc(Cl)ccc2O)cn(-c2ccccc2C)c1=O	?	i	13µM	i	23µM
CC(C)(C)c1ccc(-n2ncc3c2CCCC3NC(=O)CCCn2cncn2)cc1 (configuration not stated)	i	nt	13µM	?	?
CCOc1ccc(CNC(=O)c2ccc3c(c2)sc2nc(-c4ccc(OC)cc4)cn23)cc1	nt	i	i	nt	i
CCCCOC(=O)c1c(C)oc2ccc(NS(=O)(=O)c3ccc4c5c(cccc35)C(=O)N4)cc12	i	i	?	i	18.4µM
CCCCN(C(=O)Cc1ccc(S(=O)(=O)N2CCOCC2)s1)c1ccccc1	nt	i[0.505 µM]	?	nt	20.6µM
O=C(Nc1cc(S(=O)(=O)Nc2ccc(Cl)cc2)ccc1O)c1ccc(S(=O)(=O)N2CCCCCC2)cc1	?	i	?	?	20.6µM
COc1cccc(N(C(=O)c2ccco2)C(C(=O)NC2CCCC2)c2ccc(N(C)C)cc2)c1 (configuration not stated)	i	i	?	i[0.365 µM]	16.4µM
CCOc1ccccc1CNC(=O)CCn1ccc2cc(S(=O)(=O)N3CCCCC3)ccc21	i	i	16µM	i	29µM
Cc1ccccc1NC(=O)C1CCN(c2cc(-c3ccccc3)nc3ncnn23)CC1	i	i	14.6µM	i	20.6µM
O=C(CCc1cn(Cc2ccccc2Cl)c2ccccc12)NC1CCCCC1	nt	i	?	nt	16.4µM
CSc1cccc(NC(=O)CN(C)S(=O)(=O)c2ccc3c(c2)CCCN3C(C)=O)c1	nt	i	?	nt	26µM
COc1ccc(C)cc1NC(=O)Cn1cc(S(=O)(=O)Cc2ccccc2Cl)c2ccccc21	nt	i	?	nt	20.6µM
COc1cc(OC)c(NC(=O)CCc2nc(C3=CCN(Cc4cccc(Cl)c4)CC3)no2)cc1Cl	nt	i	23µM	nt	8.2µM
COc1ccc(-c2nnc(SCc3ccccn3)n2C)cc1	i	i	29.1µM	i	?
CSc1ccc(/C=C2\C=Cc3ccc([N+](=O)[O-])cc32)cc1	nt	nt	?	nt	11.2µM
SMILES	RORg inh	TDP1 inh	TDP1 cell CPT	VP16 counter	TDP1 cell noCPT
C=C(C)C(=O)Nc1cccc(C2=NOC3(C2)C[C@@H](C(N)=O)N(C(=O)CC(c2ccccc2)c2ccccc2)C3)c1 (some centres not stated)	i	18µM	?	i	i
COc1cc(/C=C/c2nc(C#N)c(N3CCCCC3)o2)cc(OC)c1OC	nt	i	8.2µM	nt	7.3µM
CN(C)/C=N/n1cnc2ccccc2c1=O	i	nt	i	i	i
CCN(CC(=O)NCc1ccc(Cl)cc1)C(=O)CSCC(=O)Nc1ccc(C)cc1	nt	nt	i	nt	i
COc1ccc(C)cc1N(C(=O)CNC(=O)c1ccco1)C(C(=O)NCC1CCCO1)c1ccccc1 (configuration not stated)	i	i	i	i	i
Cc1cc(NCc2ccco2)nc2cc(O)ccc12	i	i	?	i	?
C#CCOC(=O)CCCC(=O)Nc1ccccc1OC	i	i	i	i	i
COC(c1ccc(Cl)cc1)(c1ccc(Cl)cc1)C(Oc1nc(C)cc(C)n1)C(=O)O (configuration not stated)	?	nt	?	i	15µM
O=C1CCCc2ccccc2N1Cc1ccc(Cl)cc1	i	i	?	i	?
CC(Oc1ccc(Cl)cc1)c1ccnn1S(=O)(=O)c1ccccc1 (configuration not stated)	i	i	i	i	i
O=C(c1cc(-c2ccc(Cl)cc2)on1)N(Cc1ccc(F)cc1)Cc1ccco1	nt	i	?	nt	20.6µM
O=C(Nc1cccnc1)c1cc(-c2ccc(Br)cc2)nc2ccccc12	i	i	?	i	?
Cc1ccc2c(c1)c(=O)c(C(=O)c1ccc3c(c1)OCO3)cn2Cc1cccc(F)c1	nt	i	?	nt	16.4µM
Cc1cc(Cl)ccc1NC(=S)NCCc1ccc(S(N)(=O)=O)cc1	nt	nt	i	nt	?
COc1ccccc1C(OC(=O)c1cccs1)C(=O)NCc1ccco1 (configuration not stated)	i[10 µM]	i	18.4µM	i	?
CS(=O)(=O)c1ccccc1C(=O)Nc1ccc(-c2nc3ccccc3[nH]2)cc1	?	i	i	i	?
CCOc1ccccc1N1CCN(C(=O)c2csc(C)c2CC)CC1	i	i	?	i	21µM
Cc1cc(C)c(NC(=O)Nc2sc3nc4n(c(=O)c3c2C)CCC(C)CC4)c(C)c1 (configuration not stated)	nt	i	i	nt	i
CC(=O)Nc1ccc(S(=O)(=O)Oc2ccc(N3C(=O)C4CCCCC4C3=O)cc2)cc1 (configuration not stated)	?	i	16µM	13µM	18µM
N#CCCn1c(=O)c(CCc2ccccc2)nc2cnc(Oc3ccccc3)nc21	i	nt	i	i	?
Cc1ccc(Cn2cccc2C2=NC(C)CO2)cc1 (configuration not stated)	18µM	i	i	i	i
CCCn1c(C2CCCN2c2nc(-c3ccc(C)cc3)cs2)nc2ccccc21 (configuration not stated)	3.5µM	nt	?	?	?
O=C(NCCc1c[nH]c2ccccc12)C(=O)NCC(c1ccco1)N1CCN(c2ccccc2F)CC1 (configuration not stated)	?	i	?	i	23µM
